What was measured:
[1] = tested on: Human papillomavirus type 1a protein E7 (residues 44-93); assay: small molecules binding HPV E7 44-93 – biochemical, small-molecule microarray, residues 44-93, 635 nm fluorescence, primary screen (AID 1108); settings: fluorescence 635 nm, higher = more signal;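 also: E7 fragment applied at 1 µg/mL in TBST for 1 h at 4 C; score combines spot fluorescence with its signal to noise ratio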
[2] = hepatitis C replication reporter changes, two-sided – Huh7 cells, luciferase reporter, HCV replication inhibitor project, primary screen (AID 1109); settings: Huh7 HCV replicon luciferase reporter, 48 h; higher = more signal;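 also: huh7 hepatoma cells harbouring a luciferase neomycin HCV replicon reporter; luciferase luminescence as measure of HCV replicon replication; test concentration not given here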
[3] = target: Left-right determination factor 2 (Homo sapiens) (UniProt O00292); assay: small molecules binding LEFTY2 protein – biochemical, small-molecule microarray, 635 nm fluorescence scan, primary screen (AID 1110); settings: higher = more signal
[4] = target: Calmodulin-1 (Homo sapiens) (UniProt P0DP23); assay: small molecules binding calmodulin-1 with EGTA – biochemical, small-molecule microarray, Cy5-labelled CALM1, profiling panel (AID 1111); settings: Cy5-CALM1 binding fluorescence, higher = more signal;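 also: labelled calmodulin applied in Tris saline Tween buffer holding calcium plus EGTA and DTT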
[5] = target: Calmodulin-1 (Homo sapiens) (UniProt P0DP23); assay: small molecules binding Ca-loaded calmodulin-1 – biochemical, small-molecule microarray, Cy5-labelled CALM1, plus calcium, artefact control for SMM control-protein annotation, profiling panel (AID 1112); settings: Cy5-CALM1 binding fluorescence, higher = more signal;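 also: score merges spot fluorescence with signal to noise from triplicate slides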
[6] = probe aWnt5a binding to arrayed compounds – biochemical, biotinylated probe, 635/667 nm fluorescence, primary screen (AID 1113); settings: small-molecule microarray, higher = more signal;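 also: score merges 667 nm fluorescence intensity with signal-to-noise per printed feature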
[7] = probe aShh binding to arrayed compounds – biochemical, biotinylated probe, 635/667 nm fluorescence, primary screen (AID 1114); settings: small-molecule microarray, higher = more signal;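 also: probe is biotin-labelled aShh protein from a stem cell growth factor screen; measures binding of labelled protein to compounds printed on the slide; score merges feature fluorescence at 667 nm with signal-to-noise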
[8] = probe aNog binding to arrayed compounds – biochemical, biotinylated probe, 635/667 nm fluorescence, primary screen (AID 1115); settings: small-molecule microarray, higher = more signal;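 also: probe is biotinylated aNog protein used at 0.15 µg/mL for 1 h at 4 C; z-score combines 667 nm fluorescence of each spot with its signal to noise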
[9] = target: Torsin-1A-interacting protein 1 (Homo sapiens) (UniProt Q5JTV8); assay: compound microarray binding of lysate hLAP1 – cell lysate, small-molecule microarray, COS7 lysate, 635/667 nm fluorescence, primary screen (AID 1116); settings: 635 nm fluorescence, higher = more signal
[10] = target: Alpha-bungarotoxin (Bungarus multicinctus) (UniProt P60615); assay: compounds binding labelled alpha-BTX control protein – biochemical, small-molecule microarray, Alexa647 label, 635/667 nm fluorescence, artefact control for SMM control protein annotation, profiling panel (AID 1117); settings: alpha-BTX-A647 binding fluorescence, higher = more signal
Sequence of Alpha-bungarotoxin (Bungarus multicinctus) (P60615 whole entry, looked up): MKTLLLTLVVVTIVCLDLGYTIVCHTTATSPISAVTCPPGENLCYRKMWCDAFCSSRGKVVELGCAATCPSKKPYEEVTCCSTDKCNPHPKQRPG

Sequence of Torsin-1A-interacting protein 1 (Homo sapiens) (Q5JTV8 whole entry, looked up): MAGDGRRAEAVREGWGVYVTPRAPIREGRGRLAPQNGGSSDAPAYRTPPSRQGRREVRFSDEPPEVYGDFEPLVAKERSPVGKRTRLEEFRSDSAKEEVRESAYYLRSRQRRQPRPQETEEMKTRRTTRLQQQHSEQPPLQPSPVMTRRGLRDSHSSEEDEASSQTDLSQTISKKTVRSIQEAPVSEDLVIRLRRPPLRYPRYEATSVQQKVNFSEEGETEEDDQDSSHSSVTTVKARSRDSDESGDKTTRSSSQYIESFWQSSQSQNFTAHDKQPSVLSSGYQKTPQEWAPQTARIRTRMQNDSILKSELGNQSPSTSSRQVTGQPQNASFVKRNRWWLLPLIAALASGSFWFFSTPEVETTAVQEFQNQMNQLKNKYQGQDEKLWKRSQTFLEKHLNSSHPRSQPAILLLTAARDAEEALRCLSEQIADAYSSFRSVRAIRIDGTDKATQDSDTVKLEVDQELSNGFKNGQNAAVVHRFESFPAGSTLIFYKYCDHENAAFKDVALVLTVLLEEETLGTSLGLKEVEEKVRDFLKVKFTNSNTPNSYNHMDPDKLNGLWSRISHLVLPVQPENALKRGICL
Sequence of Left-right determination factor 2 (Homo sapiens) (O00292 whole entry, looked up): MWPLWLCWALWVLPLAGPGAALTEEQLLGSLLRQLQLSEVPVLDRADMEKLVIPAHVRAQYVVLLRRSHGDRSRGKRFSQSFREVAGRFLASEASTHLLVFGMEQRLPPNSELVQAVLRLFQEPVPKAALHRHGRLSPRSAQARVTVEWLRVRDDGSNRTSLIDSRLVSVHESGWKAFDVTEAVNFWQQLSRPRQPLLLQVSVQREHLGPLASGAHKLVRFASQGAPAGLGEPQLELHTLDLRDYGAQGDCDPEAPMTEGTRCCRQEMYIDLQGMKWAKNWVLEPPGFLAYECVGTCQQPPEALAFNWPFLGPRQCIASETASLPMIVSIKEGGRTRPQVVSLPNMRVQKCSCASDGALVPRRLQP

Compound	composite z-score [1]	z-score [2]	composite z-score [3]	composite z-score [4]	composite z-score [5]	composite z-score [6]	composite z-score [7]	composite z-score [8]	composite z-score [9]	composite z-score [10]
CCCCN1CC=CC23O[C@@H]4/C=C\CCC(C)OC(=O)C4[C@H]2C(=O)N(CCCCCCO)[C@@H]3C1=O (stereo not given in full)	0.111	-0.0691	-0.567	0.119	0.282	0.0321	-0.0709	-0.168	1.47	-0.637
C=CCOC(=O)[C@@H]1[C@H]2C(=O)O[C@H](c3ccccc3)[C@H](c3ccccc3)N2[C@H](c2ccc(OCCOC(=O)[C@H]3C[C@H]4C(=O)N[C@@H](CCCCN(C)C)C(=O)N4[C@H]3c3cccc(OCCO)c3)cc2)[C@@]12C(=O)Nc1ccc(I)cc12	1.42	-1.14	0.724	0.993	-0.069	-0.13	0.123	-0.0863	1.03	2.07
CC=CC(O)C1C=CC2C(=O)N(c3ccccc3)C(=O)C2N1Nc1ccc([N+](=O)[O-])cc1 (stereo not given)	1.21	0.0112	0.382	-0.107	-0.654	-0.0685	0.0469	-0.124	0.643	0.529
CC(C)C(=C=CC[C@@H](O)c1ccccc1OCCO)C[C@@H](O)COCc1ccccc1	0.247	-1.21	0.639	0.277	0.652	-0.128	-0.0769	0.583	0.573	-0.345
CC(=O)n1cc(C(O)C2C=CC3C(=O)N(c4ccccc4)C(=O)C3N2Nc2ccccc2)c2ccccc21 (stereo not given)	-0.175	-1.95	-0.183	0.735	0.671	0.13	1.21	0.974	1.09	1.41
[N-]=[N+]=NCc1ccccc1[C@H]1OC(c2ccc(OCCCO)cc2)=N[C@@]1(CCS(=O)(=O)c1ccccc1)C(N)=O	1.11	-0.281	0.264	0.145	0.257	-0.096	0.265	1.4	1.47	2.43
COc1ccc([Si](C)(C)[C@H]2[C@H](CCn3cc([C@H](O)c4ccccc4)nn3)O[C@@]3(C(=O)N(Cc4ccc(N5CCOC5=O)cc4)c4ccccc43)[C@@H]2C)cc1	-0.873	-2.21	-0.849	0.287	0.481	-0.176	-0.138	-0.1	-0.833	-0.374
O=C1OC[C@@H](c2ccccc2)N2CC(/C=C/c3ccccc3)=CC12 (stereo not given in full)	-1.13	-0.557	-1.43	-0.353	-0.221	-0.284	-0.2	-0.0118	-0.383	-0.273
C#CCNC(=O)[C@H](Cc1ccccc1)NC(=O)[C@@H](N=[N+]=[N-])C(C)C	0.902	0.965	0.69	0.222	-0.217	-0.117	-0.262	0.221	0.455	0.96
Cc1c(NC(=O)/C(C#N)=C/C=C/c2ccc(N(C)C)cc2)c(=O)n(-c2ccccc2)n1C	0.55	-0.754	0.431	0.824	-0.224	0.19	0.173	0.432	1.69	1.04
CCOC(=O)C[C@H]1[C@H](OC(=O)c2ccccc2-c2ccccc2)[C@@H](NC(=O)CC(C)C)c2cc(OCCCO)ccc2N1C(=O)c1ccc2ccccc2n1	0.046	-0.578	0.186	0.844	-0.456	-0.124	-0.0769	-0.134	0.171	0.719
C=CCOC(=O)[C@@H]1[C@H]2C(=O)O[C@H](c3ccccc3)[C@H](c3ccccc3)N2[C@H](c2ccc(OCCOC(=O)[C@H]3C[C@H]4C(=O)N[C@@H](CCCC[N+](C)(C)C)C(=O)N4[C@H]3c3ccc(O)cc3)cc2)[C@@]12C(=O)Nc1ccc(I)cc12	0.505	-0.908	1.05	1.64	-0.116	0.0101	0.147	-0.0927	1.49	1.89
C=CCOC(=O)[C@H]1[C@@H]2C(=O)O[C@@H](c3ccccc3)[C@@H](c3ccccc3)N2[C@@H](c2ccc(OCCOC(=O)[C@H]3C[C@H]4C(=O)N[C@@H](Cc5ccccc5)C(=O)N4[C@H]3c3ccc(O)cc3)cc2)[C@]12C(=O)Nc1ccc(I)cc12	1.39	-1.41	0.537	0.43	0.0144	0.0169	-0.333	-0.174	0.791	0.897
CC(C)CNC(=O)[C@@H]1c2ccccc2C(=O)N(Cc2cc(F)cc(C(F)(F)F)c2)[C@H]1c1ccc(CO)cc1	-0.0365	-0.604	-0.0784	0.0981	-0.025	-0.0459	0.0639	-0.579	0.662	-0.694
C=CC[C@]12N=C(c3ccc(OCCCO)cc3)O[C@H]1c1ccccc1N(C)C2=O	0.871	-1.57	0.0374	0.287	-0.274	0.0169	0.287	1.99	1.41	0.707
COc1cc2c(cc1OC)CN(C(=O)[C@@H]1[C@H]3C(=O)O[C@H](c4ccccc4)[C@H](c4ccccc4)N3[C@H](c3ccccc3OCCO)[C@@]13C(=O)Nc1ccc(C#CC4(O)CCCCCC4)cc13)CC2	1.35	-2.18	0.246	0.545	0.222	-0.0685	0.0048	0.151	1.34	1.56
COc1c(C)cc(-c2cc3c(c(-c4ccccc4)n2)[Si](C(C)C)(C(C)C)OC3)cc1C	-0.689	-0.268	-0.0473	-0.319	-0.119	-0.184	-0.153	-0.122	-0.16	0.857
C[C@H]1ON(c2ccc(C(=O)OC(C)(C)C)cc2)[C@@H](c2ccc(O)cc2)[C@@H]1C(=O)N1C(=O)OC[C@@H]1c1ccccc1	0.644	-3.09	0.465	0.403	-0.32	-0.0977	-0.341	-0.383	0.165	0.413

Compound	composite z-score [1]	z-score [2]	composite z-score [3]	composite z-score [4]	composite z-score [5]	composite z-score [6]	composite z-score [7]	composite z-score [8]	composite z-score [9]	composite z-score [10]
C=C(C(=O)CC[C@H](OC(C)=O)c1cccc(OCCO)c1)C(C)C	-0.521	-1.01	-0.728	-0.765	-0.608	-0.206	-0.117	-0.107	-0.397	1.98
NCCCCCCNC(=O)[C@H]1C[C@H]2C(=O)N[C@@H](Cc3ccccc3)C(=O)N2[C@H]1c1ccc(O)cc1	0.74	0.914	0.338	1.44	1.17	-0.0033	-0.1	-0.0496	1.21	1.55
Cc1c(NC(=O)/C(C#N)=C/C=C/c2ccccc2[N+](=O)[O-])c(=O)n(-c2ccccc2)n1C	0.475	-2.79	0.34	0.517	0.188	-0.092	-0.292	-0.527	0.37	0.556
CO[C@H]1O[C@H](CO)[C@@H](OC(=O)Nc2ccc(Oc3ccccc3)cc2)[C@H](OC(=O)Nc2ccccc2-c2ccccc2)[C@@H]1OC(=O)Nc1ccccc1-c1ccccc1	1.02	-3.19	0.242	2.17	0.409	-0.0667	0.256	1.74	1.27	1.52
COCCCNC(=O)[C@@]1(Sc2ccc(C)cc2)CC(=O)N(Cc2cc(C(F)(F)F)cc(C(F)(F)F)c2)[C@@H]1c1ccc(CO)cc1	1.07	-0.168	-0.223	0.0267	-0.683	-0.096	0.0136	-0.0069	0.156	2.13
COC(=O)C(CC#Cc1ccc2c(c1)[C@]1(C(=O)N2)[C@H](C(=O)O)[C@H]2C(=O)O[C@H](c3ccccc3)[C@H](c3ccccc3)N2[C@@H]1c1ccccc1OCCO)C(=O)OC	0.851	-2.04	0.445	1.62	0.369	-0.001	0.108	0.767	1.1	1.79
C=C(COC)/C(=C/C[C@@H](OC(=O)c1ccncc1)c1ccc(CO)o1)c1cnc2ccccc2c1	1.42	-0.632	1.03	0.274	-0.851	0.0037	0.365	0.557	1.83	2.65
C=CC[C@@]12N=C(c3ccc(OCCCO)cc3)O[C@@H]1c1ccccc1N(CCS(=O)(=O)c1ccccc1)C2=O	1.38	-0.925	0.526	1.69	0.727	-0.0303	0.147	-0.0569	0.676	0.448
CCC[C@@H]1C[C@@]1(CCC)[C@@H](NP(=O)(c1ccccc1)c1ccccc1)c1ccc(Cl)cc1	-0.213	-1.62	-0.427	-0.915	-1.31	-0.127	1.44	-0.532	-0.357	-0.846
O=C1NCC(=O)N2[C@@H]1C[C@@H](C(=O)O)[C@H]2c1ccc(O)cc1	1.4	2.63	0.834	0.458	-0.451	-0.0758	0.123	-0.36	-0.0956	0.707
CN(C)CCCNC(=O)[C@@H]1c2ccccc2C(=O)N(CC23CC4CC(CC(C4)C2)C3)[C@H]1c1ccc(CO)cc1	1.47	-3.1	0.832	0.309	-0.632	0.0215	-0.542	-0.403	0.858	1.65
C=CCC(OC(C)=O)[C@@H]1[C@@H](N(Cc2ccc(-c3ccccc3)cc2)C(=O)c2cccc3ccccc23)c2cc(OCCCO)ccc2N1C(=O)Cc1ccc2ccccc2c1 (stereo not given in full)	-0.106	-0.374	-0.304	-0.29	0.842	-0.108	-0.243	-0.225	0.0247	0.528
C=CCN1C(=O)[C@]2(CC=C)N=C(c3ccc(OCCCO)cc3)O[C@@H]2c2ccccc21	1.37	-2.63	0.503	1.94	0.541	0.123	0.0253	0.0962	1.14	1.08
COCCCNC(=O)[C@]1(CCC(=O)OC(C)(C)C)N=C(c2ccc(OCCCO)cc2)O[C@@H]1c1ccccc1	1.49	-0.151	-0.737	1.59	1	-0.0203	-0.0248	-0.0076	1.49	1.6
CC(C)(C)OC(=O)CC[C@]1(C(=O)O)N=C(c2ccc(OCCCO)cc2)O[C@H]1c1ccccc1	0.138	-0.733	-0.369	0.76	1.05	-0.096	-0.0769	-0.172	0.0522	0.574
C=CC[C@@H](OC(=O)Nc1ccc(OC)cc1)c1ccc(OCCO)cc1	-1.65	1.51	-1.8	-1.4	-0.819	-0.224	0.0723	-0.364	-0.326	-0.809
O=C(CS)NCCCCCCNC(=O)[C@H]1C[C@H]2C(=O)N[C@@H](Cc3ccccc3)C(=O)N2[C@H]1c1cccc(OCCO)c1	1.37	-0.963	1.23	1.79	0.0164	0.0066	0.676	0.897	1.38	2.44

— PubChem BioAssay
